This is an account of results in the antibiotic and cytotoxicity screens of Wong et al. (2023).

About 1,500 (3.8%) of roughly 39,000 compounds were called active. The list comes from a sample in which actives are over-represented; it also holds similar structures and randomly drawn compounds.

The test deals with HSkMC (human skeletal muscle cells). The test is described as follows: cytotoxicity call (relative viability < 0.9). The settings on record: 10 µM.
As for `Cc1ccc(S(=O)(=O)N(C)C[C@@H]2OCCCC[C@H](C)Oc3ccc(NC(=O)Cc4ccccc4)cc3C(=O)N([C@@H](C)CO)C[C@H]2C)cc1`, the cytotoxicity call is “inactive”.

Take `COc1ccc(NC(=O)Nc2ccc3c(c2)C(=O)N([C@@H](C)CO)C[C@@H](C)[C@@H](CN(C)Cc2ccc(C(F)(F)F)cc2)OCCCC[C@@H](C)O3)cc1`: the cytotoxicity call is “inactive”.

As to `CC(C)C#Cc1cnc2c(c1)C(=O)N([C@@H](C)CO)C[C@H](C)[C@H](CN(C)C(=O)c1ccc3c(c1)OCO3)O2`, the cytotoxicity call is “inactive”.

As to `C[C@@H]1CN([C@H](C)CO)C(=O)c2cc(NC(=O)Cc3cn(C)c4ccccc34)ccc2O[C@@H]1CN(C)Cc1ccc(Oc2ccccc2)cc1`, the cytotoxicity call is “inactive”.

Consider `O=C(C1=C[C@@H](c2ccc3c(c2)OCO3)C[C@@H](OCCCCO)O1)N1CCN(Cc2ccc3c(c2)OCO3)CC1`, for which the cytotoxicity call was “inactive”.

On to `C[C@H](CO)N1C[C@H](C)[C@@H](CN(C)C(=O)Nc2ccc(C(F)(F)F)cc2)Oc2ccc(NC(=O)Cc3cn(C)c4ccccc34)cc2C1=O`, for which the cytotoxicity call is “inactive”.

Take `C[C@H](O)C#Cc1ccc2c(c1)O[C@H](CN(C)C(=O)Nc1ccccc1)[C@@H](C)CN([C@@H](C)CO)S2(=O)=O`: the cytotoxicity call was “inactive”.

For the compound `Cc1ccc(S(=O)(=O)Nc2ccc3c(c2)C(=O)N([C@@H](C)CO)C[C@@H](C)[C@H](CN(C)CC2CCCCC2)OCCCC[C@H](C)O3)cc1`, the cytotoxicity call was “inactive”.

In the case of `C[C@@H]1CN([C@H](C)CO)C(=O)c2cc(NC(=O)CCN3CCOCC3)ccc2O[C@H]1CN(C)S(=O)(=O)c1ccccc1`, the cytotoxicity call is “inactive”.

On to `C[C@H]1CN([C@@H](C)CO)C(=O)Cc2cc(NS(=O)(=O)c3ccccc3)ccc2O[C@@H]1CN(C)Cc1ccc(Cl)c(Cl)c1`, for which the cytotoxicity call was “inactive”.

As for `Cc1noc(C)c1NC(=O)N(C)C[C@@H]1Oc2ccc(NS(=O)(=O)c3cccs3)cc2CC(=O)N([C@@H](C)CO)C[C@H]1C`, the cytotoxicity call is “inactive”.

`COc1ccc(-c2cn(CCNC(=O)[C@H](Cc3ccccc3)NS(=O)(=O)c3ccc(C)cc3)nn2)cc1OC`: the cytotoxicity call was “inactive”.

On to `C[C@@H]1CCCCO[C@H](CN(C)Cc2ccc(C(=O)O)cc2)[C@H](C)CN([C@H](C)CO)C(=O)c2cc(NC(=O)Nc3ccc(F)cc3)ccc2O1`, for which the cytotoxicity call is “inactive”.

Consider `Cc1noc(C)c1NC(=O)Nc1ccc2c(c1)C(=O)N([C@@H](C)CO)C[C@@H](C)[C@H](CN(C)C(=O)Nc1cccc3ccccc13)OCCCC[C@@H](C)O2`, for which the cytotoxicity call was “active”.

With `C[C@@H]1CN([C@H](C)CO)C(=O)c2cc(NC(=O)Nc3ccc(C(F)(F)F)cc3)ccc2O[C@@H](C)CCCCO[C@@H]1CN(C)CC1CCCCC1`, the cytotoxicity call was “active”.

Take `C[C@H](CO)N1C[C@H](C)[C@@H](CN(C)S(C)(=O)=O)Oc2ccc(NC(=O)Nc3ccccc3)cc2CC1=O`: the cytotoxicity call is “inactive”.

With `COCCNC(=O)C[C@H]1CC[C@@H]2[C@@H](COc3ccc(NS(=O)(=O)c4ccc(Cl)cc4)cc3C(=O)N2C)O1`, the cytotoxicity call is “inactive”.

For `COc1ccc(NC(=O)Nc2ccc3c(c2)C(=O)N([C@H](C)CO)C[C@@H](C)[C@@H](CN(C)Cc2ccc(C(F)(F)F)cc2)OCCCC[C@H](C)O3)cc1`, the cytotoxicity call is “inactive”.

Consider `C=CCN1C(=O)[C@@]2(O[C@@H](CCO)[C@H]([Si](C)(C)c3ccc(OC)cc3)[C@H]2C)c2cc(N(C=O)c3ccccc3)ccc21`, for which the cytotoxicity call was “active”.

For `COCC#Cc1cnc2c(c1)C(=O)N([C@@H](C)CO)C[C@H](C)[C@H](CN(C)C(=O)Nc1ccccc1OC)O2`, the cytotoxicity call is “inactive”.

For `O=c1[nH]cc(F)c(=O)[nH]1`, the cytotoxicity call was “inactive”.

For `CC(C)C[C@H](NC(=O)CNC(=O)c1cc(Cl)ccc1Cl)B1OC(=O)C[C@](CC(=O)O)(C(=O)O)O1`, the cytotoxicity call was “active”.

For the compound `O=C(C[C@H]1C[C@@H]2c3cc(NC(=O)NC4CCCC4)ccc3O[C@@H]2[C@@H](CO)O1)NCc1ccc(-c2ccccc2)cc1`, the cytotoxicity call is “active”.

In the case of `C[C@@H]1CN([C@H](C)CO)C(=O)c2cc(NC(=O)C3CCCCC3)ccc2O[C@@H](C)CCCCO[C@H]1CN(C)Cc1ccccc1`, the cytotoxicity call is “inactive”.

Consider `COc1ccc(S(=O)(=O)Nc2ccc3c(c2)C(=O)N([C@@H](C)CO)C[C@H](C)[C@@H](CN(C)Cc2ccc(C(F)(F)F)cc2)OCCCC[C@@H](C)O3)cc1`, for which the cytotoxicity call is “inactive”.

As for `C[C@@H]1CCCCO[C@H](CN(C)C(=O)Nc2cccc3ccccc23)[C@@H](C)CN([C@H](C)CO)C(=O)c2cc(NC(=O)CCC(F)(F)F)ccc2O1`, the cytotoxicity call is “inactive”.

Take `COCC(=O)N1C[C@H](C)[C@@H](OC)CN(C)C(=O)c2cc(NC(=O)Nc3cccc(F)c3)ccc2OC[C@@H]1C`: the cytotoxicity call was “inactive”.

On to `C=CCNC(=O)[C@@H]1[C@H]2C(=O)O[C@H](c3ccccc3)[C@H](c3ccccc3)N2[C@H](c2ccc(OCCO)cc2)[C@@]12C(=O)Nc1ccc(C#CC3=CCCCC3)cc12`, for which the cytotoxicity call is “inactive”.

Turning to `C[C@@H]1CCCCO[C@H](CN(C)Cc2ccncc2)[C@H](C)CN([C@@H](C)CO)C(=O)c2cc(NC(=O)Nc3ccc(F)cc3)ccc2O1`, the cytotoxicity call was “inactive”.

On to `CS(=O)(=O)Nc1ccc2c(c1)[C@@H]1C[C@@H](CC(=O)NCc3ccc(-c4ccccc4)cc3)O[C@H](CO)[C@@H]1O2`, for which the cytotoxicity call was “inactive”.

In the case of `C[C@@H]1CN([C@H](C)CO)C(=O)c2cccc(NC(=O)Nc3ccccc3)c2O[C@@H]1CN(C)S(C)(=O)=O`, the cytotoxicity call is “inactive”.

`COc1ccc(C#Cc2ccc3c(c2)[C@@]2(C(=O)N3C(=O)N[C@@H](C)c3ccccc3)[C@H](c3ccc(OCCO)cc3)N3[C@H](c4ccccc4)[C@H](c4ccccc4)OC(=O)[C@H]3[C@@H]2C(=O)O)cc1`: the cytotoxicity call was “active”.

Consider `C[C@@H]1CN([C@H](C)CO)C(=O)Cc2cc(NC(=O)CCN3CCOCC3)ccc2O[C@H]1CN(C)S(=O)(=O)c1ccc(Cl)cc1`, for which the cytotoxicity call is “inactive”.

As to `COC(=O)C[C@H]1CC[C@@H]2[C@H](COC[C@H](O)CN2S(=O)(=O)c2cn(C)cn2)O1`, the cytotoxicity call is “inactive”.

For the compound `C=CCC[C@H](Cc1ccc(F)cc1)C(=O)OC[C@H](Cc1c[nH]c2ccccc12)NC(=O)[C@@H](CC=C)CC(=O)N[C@H](CO)Cc1ccccc1`, the cytotoxicity call is “active”.

As to `C[C@@H]1CN([C@@H](C)CO)S(=O)(=O)c2ccc(C#Cc3ccccc3F)cc2O[C@@H]1CN(C)C(=O)Cc1cccnc1`, the cytotoxicity call is “inactive”.

Turning to `Cc1ccc(S(=O)(=O)N[C@@H](Cc2ccccc2)C(=O)NCCn2cc(CCC(=O)NO)nn2)cc1`, the cytotoxicity call was “inactive”.

Regarding `COc1ccc(NC(=O)Nc2ccc3c(c2)C(=O)N([C@@H](C)CO)C[C@@H](C)[C@H](CN(C)S(=O)(=O)c2ccc(Cl)cc2)OCCCC[C@@H](C)O3)cc1`, the cytotoxicity call was “inactive”.

In the case of `C[C@@H]1CCCCO[C@@H](CN(C)Cc2ccc(C(F)(F)F)cc2)[C@@H](C)CN([C@@H](C)CO)C(=O)c2cc(NC(=O)NC3CCCCC3)ccc2O1`, the cytotoxicity call was “active”.

As for `CC(C)[C@@H](CC[C@@H](C)[C@H]1CC[C@H]2[C@@H]3[C@H](O)C[C@H]4C[C@@H](NCCCNCCCCNCCCN)CC[C@]4(C)[C@H]3CC[C@]12C)OS(=O)(=O)O`, the cytotoxicity call is “active”.

`C=CCC[C@H](Cc1ccc(F)cc1)C(=O)OC[C@H]1CCCN1C(=O)[C@@H](CC=C)CC(=O)N(CCO)Cc1ccccc1`: the cytotoxicity call was “active”.

Consider `C[C@@H]1CN([C@H](C)CO)C(=O)Cc2cc(NS(=O)(=O)c3ccc(F)cc3)ccc2O[C@H]1CN(C)Cc1ccc(Cl)c(Cl)c1`, for which the cytotoxicity call is “inactive”.

As for `Cc1noc(C)c1S(=O)(=O)Nc1ccc2c(c1)CC(=O)N([C@@H](C)CO)C[C@H](C)[C@H](CN(C)Cc1ccccc1)O2`, the cytotoxicity call was “inactive”.

Turning to `C[C@H]1CCCCO[C@@H](CN(C)Cc2ccc(C(=O)O)cc2)[C@@H](C)CN([C@@H](C)CO)C(=O)c2cc(NC(=O)c3ccccc3)ccc2O1`, the cytotoxicity call was “inactive”.

With `O=C(C[C@H]1CC[C@H]2[C@@H](COC[C@H](O)CN2C(=O)Nc2cccc(F)c2)O1)NCCCN1CCOCC1`, the cytotoxicity call was “inactive”.

As to `O=C(Nc1ccc(-c2nc3ccc(NC(=O)c4ccccc4[N+](=O)[O-])cc3[nH]2)cc1)c1ccccc1[N+](=O)[O-]`, the cytotoxicity call is “inactive”.

For `COc1ccccc1C#Cc1ccc2c(c1)O[C@@H](CN(C)Cc1ccncc1)[C@@H](C)CN([C@H](C)CO)S2(=O)=O`, the cytotoxicity call was “inactive”.

On to `COCC#Cc1cnc2c(c1)C(=O)N([C@@H](C)CO)C[C@@H](C)[C@H](CN(C)C(C)=O)O2`, for which the cytotoxicity call was “inactive”.

As for `C[C@H]1CN([C@@H](C)CO)C(=O)c2cc(NC(=O)CCC(F)(F)F)ccc2O[C@@H]1CN(C)C(=O)Nc1ccc(C(F)(F)F)cc1`, the cytotoxicity call is “inactive”.

Take `COc1ccc2[nH]c(=O)[nH]c(=O)c2c1`: the cytotoxicity call was “inactive”.

Turning to `Cc1cc(CO)c(O)c(CO)c1`, the cytotoxicity call was “inactive”.

`C[C@H]1CN([C@@H](C)CO)C(=O)Cc2cc(NC(=O)Nc3ccc(F)cc3)ccc2O[C@H]1CN(C)Cc1ccc(C(F)(F)F)cc1`: the cytotoxicity call was “active”.

Turning to `C[C@@H]1CN([C@@H](C)CO)C(=O)Cc2cc(NC(=O)Nc3ccc4c(c3)OCO4)ccc2O[C@H]1CN(C)Cc1ccc(-c2ccccc2)cc1`, the cytotoxicity call is “inactive”.

With `CC(=O)Nc1nnc2n1CCS2`, the cytotoxicity call was “inactive”.

`C[C@H]1CN([C@@H](C)CO)C(=O)c2cccc(NS(=O)(=O)c3cccs3)c2O[C@H]1CN(C)S(=O)(=O)c1cccs1`: the cytotoxicity call is “inactive”.

Turning to `C[C@H](CO)N1C[C@H](C)[C@@H](CN(C)S(C)(=O)=O)Oc2ccc(NC(=O)Nc3ccc(F)cc3)cc2C1=O`, the cytotoxicity call is “inactive”.

`C[C@H](CO)N1C[C@H](C)[C@H](CN(C)Cc2ccc(Cl)c(Cl)c2)Oc2ccc(NC(=O)Nc3ccc4c(c3)OCO4)cc2C1=O`: the cytotoxicity call is “inactive”.

`COCCNCc1ccc(-c2cc3nccc(Oc4ccc(NC(=O)C5(C(=O)Nc6ccc(F)cc6)CC5)cc4F)c3s2)nc1`: the cytotoxicity call is “active”.

Turning to `COC(=O)c1c2oc(c1C(=O)OC)C(=O)N[C@@H](Cc1ccccc1)Cn1cc(nn1)[C@@H](Cc1ccccc1)NC(=O)N[C@H](CO)CC2`, the cytotoxicity call is “inactive”.

As to `C[C@H](CO)N1C[C@H](C)[C@@H](CN(C)Cc2ccc(Oc3ccccc3)cc2)Oc2c(NC(=O)C3CC3)cccc2C1=O`, the cytotoxicity call was “inactive”.

Consider `CCCNC(=O)[C@@]1(Sc2ccc(C)cc2)CC(=O)N(Cc2ccccc2C(F)(F)F)[C@@H]1c1ccc(CO)cc1`, for which the cytotoxicity call was “inactive”.

Regarding `N[C@H]1CCCN(c2ncccn2)C1`, the cytotoxicity call was “inactive”.
